Laboratory results from article PMC4336329 (PLoS ONE, 2015).
Out of some 310,000 compounds screened, about 14,000 (4.5%) showed an effect of 50% or more. Effects have a minus sign here. For the sample, strong results were picked, then their nearest neighbours and some compounds at random.

target: human ether-à-go-go-related gene (hERG) potassium channel (human, UniProt Q12809); test: primary screen, population patch clamp on CHO cells stably expressing hERG; higher = less effect of the substance
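Also: peak tail current of the secondary pulse compared with the same well before compound.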

human ether-à-go-go-related gene (hERG) potassium channel, sequence (Q12809 whole entry, looked up): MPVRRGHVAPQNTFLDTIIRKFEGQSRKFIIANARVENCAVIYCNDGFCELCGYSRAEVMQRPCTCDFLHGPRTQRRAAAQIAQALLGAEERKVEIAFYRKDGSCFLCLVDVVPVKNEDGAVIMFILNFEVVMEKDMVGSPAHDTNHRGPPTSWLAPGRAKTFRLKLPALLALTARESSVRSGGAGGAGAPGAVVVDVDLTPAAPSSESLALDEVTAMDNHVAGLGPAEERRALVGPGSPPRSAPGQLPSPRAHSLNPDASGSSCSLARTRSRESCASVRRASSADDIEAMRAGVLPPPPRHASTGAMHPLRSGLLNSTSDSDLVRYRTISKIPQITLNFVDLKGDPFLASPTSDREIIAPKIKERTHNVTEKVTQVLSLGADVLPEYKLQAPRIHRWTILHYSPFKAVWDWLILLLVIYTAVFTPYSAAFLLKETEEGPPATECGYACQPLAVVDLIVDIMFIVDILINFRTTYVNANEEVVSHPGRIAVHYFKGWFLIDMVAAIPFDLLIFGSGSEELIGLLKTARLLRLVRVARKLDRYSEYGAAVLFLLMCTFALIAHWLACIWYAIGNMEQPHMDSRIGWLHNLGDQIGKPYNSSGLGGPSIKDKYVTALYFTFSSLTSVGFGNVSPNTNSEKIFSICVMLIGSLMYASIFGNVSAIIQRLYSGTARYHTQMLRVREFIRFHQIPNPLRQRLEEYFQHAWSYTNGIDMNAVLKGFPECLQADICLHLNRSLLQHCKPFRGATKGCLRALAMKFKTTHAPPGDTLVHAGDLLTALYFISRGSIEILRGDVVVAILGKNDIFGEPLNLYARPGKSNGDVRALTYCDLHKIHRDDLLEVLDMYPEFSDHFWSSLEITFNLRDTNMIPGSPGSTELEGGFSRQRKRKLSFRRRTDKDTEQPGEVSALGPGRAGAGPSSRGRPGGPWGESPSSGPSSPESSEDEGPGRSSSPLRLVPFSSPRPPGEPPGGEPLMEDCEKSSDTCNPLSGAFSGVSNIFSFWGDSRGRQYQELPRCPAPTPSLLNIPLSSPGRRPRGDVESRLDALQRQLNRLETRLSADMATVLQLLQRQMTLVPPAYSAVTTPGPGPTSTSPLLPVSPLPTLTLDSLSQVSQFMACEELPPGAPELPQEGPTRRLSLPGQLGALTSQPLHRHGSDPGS

Structure (SMILES) | hERG current change (%, negative = inhibition) at 10uM
Cc1cc(C)c2cc(CN(CCO)C(=O)Nc3ccc(Cl)cc3)c(=O)[nH]c2c1 | -1.76%
CCn1c(SCC(=O)Nc2ncc(C(F)(F)F)cc2Cl)nnc1-c1ccccc1 | -12.6%
Cc1cccc(C)c1OCc1cc(C(=O)N2CCC(c3ccncc3)CC2)no1 | -55.8%
CCCCC1CC(/C(C)=N/NC(N)=O)OC1=O (stereo not shown) | -6.35%
C/C(=N\NC(=O)C(O)c1ccccc1)c1ccc(Br)s1 (stereo not shown) | 1.82%
CC1CCN(c2ccccc2NC(=S)NC(=O)c2cccs2)CC1 | -50.2%
COc1ccc2c(c1)C1NC(=S)N[C@@](C)(O2)C1C(=O)Nc1ccccc1 (stereo partly shown) | -3.49%
CCCCNC(=O)C1CCN(Cc2ccc(OCc3ccccc3)cc2)CC1.O=C(O)C(=O)O | -71.7%
CCN1CCN(c2ccc(S(=O)(=O)N3CCCCC3)cc2NC(=O)Cc2c(Cl)cccc2Cl)CC1 | -38.6%
Cc1noc(C)c1C(=O)NC(C)C1CCCO1 (stereo not shown) | 3.08%
COC(=O)c1nnn(-c2nonc2N)c1CN1CCc2ccccc21 | 4.57%
CC1CC(C)CN(CCCNC(=O)C2CCN(c3ncnc4c3sc3cccc(F)c34)CC2)C1 (stereo not shown) | -65.8%
CCCCc1nc(NCc2ccccc2)c(C#N)c2c1COC(C)(C)C2 | 12.9%
O=[N+]([O-])c1ccc(C(O)CSC(=S)N2CCCCC2)cc1 (stereo not shown) | -3.13%
CC(C)(C)NCc1cc(Br)ccc1OC1CCCC1.Cl | -53.8%
CN(C)Cc1ccccc1Cc1ccccc1.O=C(O)/C=C\C(=O)O | -10.1%
O=C(/C=C/c1cccc(F)c1)N1CCc2ccccc21 | 4.51%
CCn1cc(C(=O)O)c(=O)c2cnc(N3CCN(C(=S)Nc4ccccc4)CC3)nc21 | 2.24%
Nc1c(Cl)cc(-c2csc(N3CCCC3c3nc4cc(Cl)c(Cl)cc4n3CCOCCO)n2)cc1Cl (stereo not shown) | -0.601%
COc1ccc(-c2noc(N3CCC(C(=O)NCCCN4CC(C)CC(C)C4)CC3)n2)cc1 (stereo not shown) | -18.1%
O=C(Nc1cccnc1)c1ccc(Cl)c(S(=O)(=O)N2CCCCC2)c1 | -15.6%
Cc1noc(C)c1COc1cccc(C(=O)Nc2ccc3c(c2)OCO3)c1 | 9.81%
Cc1c(/C=N\NC(=O)C2COc3ccc(C(C)(C)C)cc3O2)c2ccccc2n1C (stereo not shown) | 14%
CC(C)(C)c1csc(NC(=O)c2cccnc2)n1 | 13.6%
Cc1nn(Cc2nnc(SCC(=O)Nc3cccc(C(F)(F)F)c3)n2C)c(C)c1[N+](=O)[O-] | -57.7%
CC(C)c1ccc(/C=C(\NC(=O)c2ccccc2)C(=O)NCCCn2ccnc2)cc1 | -78.2%

Structure (SMILES) | hERG current change (%, negative = inhibition) at 10uM
Cc1cc(NC(=O)CSc2nnc(-c3ccco3)n2Cc2ccco2)no1 | -24.7%
O=C1CCN(CCc2ccccc2)CCN1CCOc1ccccc1 | -72.8%
COCCNC(=O)CSc1nc2ccc(N3CCOCC3)cc2c(=O)n1Cc1ccc(OC)cc1 | -22.4%
CCOc1ccc(NC(=O)CSCC(=O)O)cc1 | 1.8%
Cc1ccc(NC(=O)c2cc([N+](=O)[O-])ccc2N2CCCC2)cc1 | -0.291%
Cc1ccc2c(c1)N(C(=O)CCC(=O)NCCCN1CCC(Cc3ccccc3)CC1)CCO2 | -77.1%
COCCNC(=S)N/N=C(\C)c1ccc(C)c([N+](=O)[O-])c1 | -26.6%
CCCCC1=CC2=CC(=O)C(C)(OC(=O)CC)C(=O)C2=CN1CCOC (stereo not shown) | -5.6%
COc1cc(C(=O)N(CCc2ccccc2)C2CC3CCC(C2)N3C)cc(OC)c1OC.Cl.O (stereo not shown) | -38.3%
O=C(OC(C(=O)NC1CCCC1)c1ccccc1F)c1ccco1 (stereo not shown) | 5.25%
COC(=O)c1ccc(NC(=O)C23CC4CC(C2)CC(n2cnc(Cl)n2)(C4)C3)cc1 | -27.3%
Cc1cccc(NS(=O)(=O)c2cccc(C(=O)N3CCCC3)c2)c1 | 4.7%
CCOc1ccccc1OCC(=O)Nc1cc(S(=O)(=O)N2CCCCC2)ccc1N1CCN(CC)CC1 | -71.5%
COc1ccc(N2CCN(C(c3cccs3)C(C)NS(C)(=O)=O)CC2)cc1 (stereo not shown) | 7.84%
COc1ccc(C2C(C(C)=O)=C(O)C(=O)N2CCc2c[nH]c3ccccc23)cc1 (stereo not shown) | 13.7%
COc1ccccc1NC(=O)CN1CCN(c2ccccc2F)CC1 | -18.4%
O=C1CC2(CCCC2)Oc2ccccc21 | 3.39%
CCOC(=O)COc1ccc(S(=O)(=O)N2CCN(c3ccccc3)CC2)cc1 | -39%
COc1ccc(NCc2nnc(SCC(=O)Nc3nc(-c4ccccc4)cs3)n2-c2ccccc2)cc1 | 13%
CCn1c(CNc2ccc(Cl)cc2)nnc1SCC(=O)OC1CCCCC1 | -37%
CN(C)C1=NCCN1CCCC1CCCC1 | -51%
COc1ccc2cc(C(C)C(=O)N3CCC(C)CC3)ccc2c1 (stereo not shown) | -71.9%
CCOC(=O)c1cc(-c2cccs2)nc2c1c(C)nn2-c1ccccn1 | 17.2%
C=CCn1c(SCC(=O)Nc2ccc(C(=O)OCC)cc2)nnc1-c1cccs1 | 16.7%
CCc1sc(C(C2C(=O)CC(C)(C)CC2=O)C2C(=O)CC(C)(C)CC2=O)cc1[N+](=O)[O-] | -5.07%
Cc1cccc(N=C2NC(=O)/C(=C/c3cccs3)S2)c1 | 11.9%
